Bioassay records (PubChem BioAssay)
KB-V1 cytotox = qHTS assay for MDR1-selective chemotherapeutics: Primary screen using the drug-selected MDR subline cells KB-V1 | KB-V1 MDR cells viability, CellTiter-Glo, 72 h | Potency, µM (doses to about 46.1 µM), actives largely listed as cytotoxic | 400,000 compounds, 3.4% hits | AID 1347076, 2019; further: on the % scale 0 is the no-effect control and ±100 the full control effect; nearly all actives have a fitted effect of over 60% in size
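In this primary screen, KB-V1 cells overexpressing P-gp are incubated with library compounds (lowest to highest concentration) for 72 h at 37 degrees C before a luminescent ATP viability read.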
KB-3-1 cytotox = qHTS assay for MDR1-selective chemotherapeutics: Primary screen using the parental adenocarcinoma cell KB-3-1; KB-3-1 viability, CellTiter-Glo ATP luminescence, 72 h; 400,000 compounds, 1.4% hits; Potency, µM (titrated, usually from 46.1 µM), hits mostly cytotoxic; further: on the % scale 0 is the no-effect control and ±100 the full control effect; nearly all actives have a fitted effect of over 60% in size
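Cells are dispensed, compounds pinned in, plates held at 37 °C for 72 h, then CellTiter-Glo is added and luminescence read after 10 minutes. Cell line: parental KB-3-1 in phenol-red-free DMEM, 10% FBS.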
HT1080-NT tox = qHTS for induction of synthetic lethality in tumor cells producing 2HG: qHTS for the HT-1080-NT fibrosarcoma cell line; HT-1080-NT fibrosarcoma viability, CellTiter-Glo ATP luminescence, 48 h; AID 686970, 2013; Potency, µM (series often up to 46.1 µM), for the others: at the top dose activity, negative = less viability, most hits filed as cytotoxic; 360,000 compounds, 1.6% hits;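 further: NT is the 2HG producing partner of a matched IDH1 knockdown line; 0% = DMSO-treated cells and -100% = media-only wells without cells; nearly all actives have a fitted effect of over 55% in size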
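Read-out is CellTiter-Glo luminescence after 10 minutes at room temperature, following 48 hours' compound treatment of HT-1080-NT cells (750 cells/well, RPMI, 5% FBS, 37 degrees C).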
HT1080 IDH1KD tx = qHTS for induction of synthetic lethality in tumor cells producing 2HG: qHTS for the HT-1080-IDH1KD cell line | HT-1080 IDH1 knockdown viability, ATP luminescence, 48 h | Potency, µM (highest dose often 46.1 µM), for inactives: at the top dose activity, negative = toxicity, hits mostly cytotoxic | 360,000 compounds, 2% hits | AID 686971, 2013;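 further: 0% = DMSO wells and -100% = cell-free medium wells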
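In this qHTS, HT-1080 cells depleted of IDH1 are exposed for 48 h at 37 °C to compound titrations. Toxicity is scored from CellTiter-Glo luminescence, with DMSO as full viability and medium alone as none.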
SW480 rereplic = A quantitative high throughput screen for small molecules that induce DNA re-replication in SW480 colon adenocarcinoma cells. SW480 DNA re-replication, Hoechst DNA content imaging, 48 h. Potency, µM (doses to about 46.1 µM), for inactives: top-dose re-replication activation, hits mostly activators. 340,000 compounds, 1.8% hits; further: % of control where 0% means no effect; nearly all actives have a fitted effect of over 55% in size
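250 cells/well; 23 nL cpd via pin tool; 48 hr, 37 C, 5% CO2; Hoechst 40 min; imager read of total nuclear intensity, ex 405/em 500-530 nm.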
MCF10A rereplic = A quantitative high throughput screen for small molecules that induce DNA re-replication in MCF 10a normal breast cells | MCF 10A DNA re-replication, Hoechst nuclear intensity, 48 h | Potency, µM (doses to about 46.1 µM), for the others: top-dose activity, positive = re-replication, most hits filed as activators | 350,000 compounds, 2.9% hits; further: % of control where 0% means no effect; nearly all actives have a fitted effect of over 50% in size
Starred values were filed as active, the others as inactive; i = inactive; ? = inconclusive; / = not tested or not shown. Hits are enriched below; roughly 7.9% of the tested compounds scored in any of these assays. The call rests on the fitted dose curve; in most records, active means well fitted curve in the direction sought with a large enough effect; inconclusive means small, poorly fitted or top-dose-only effect, or another doubt; inactive means no such curve, though single readings can be large; an effect the other way counts as inactive or inconclusive. Potency means the concentration at half of the fitted maximal effect.

SMILES	KB-V1 cytotox	KB-3-1 cytotox	HT1080-NT tox	HT1080 IDH1KD tx	SW480 rereplic	MCF10A rereplic
COc1cc2c(cc1OC)[C@@H](Cc1ccc(OCCC#N)cc1)N(C)CC2	i	i	-3%	9%	-3%	-13%
Cc1ccc(NC(=O)CCc2c[nH]c3ccccc23)nc1	?	4.1µM*	?	?	3.3µM*	?
COC(=O)c1c(N)n(-c2ccc(OC)c(Cl)c2)c2nc3ccccc3nc12	i	i	/	/	/	/
N#CCc1nc2ccc(S(=O)(=O)N3CCOCC3)cc2s1	i	i	-7%	-25%	150%	13µM*
COC(=O)[C@@]1(Cc2ccc(OC)cc2)[C@@H]2C(=CC(=O)[C@H]2CC(=O)C(=O)N2CCCC2)CN1C(=O)c1ccccc1	?	9.2µM*	?	21µM*	?	23µM*
Cc1nc2nc(NC(=O)CC(C)C)[nH]n2c(=O)c1Cc1ccccc1	i	i	/	/	/	/
COc1ccc(/C=C(/C#N)c2nc(-c3cc4ccccc4oc3=O)cs2)cc1	i	i	/	/	/	/
COCCCNC(=O)C(=O)NCC(c1ccc2c(c1)OCO2)N1CCOCC1 (stereo not given)	i	i	/	/	/	/
CC(C)c1cccc(-c2csc(C(C)(O)c3ccccc3)n2)c1 (stereo not given)	i	i	?	?	/	/
O=C(CCNS(=O)(=O)c1cccc2nonc12)N1CCN(c2cccc(Cl)c2)CC1	10µM*	i	-11%	-8%	?	-3%
CCOC(=O)Nc1cccc(Nc2ccccc2)c1	i	i	1%	-15%	2%	17%
CCc1ccc(NC(=O)CSc2nc3ccccc3c(=O)n2CCCC(=O)N2CCCC2)cc1	2.9µM*	?	-17%	-19%	?	?
COc1ccccc1NC(=O)Cn1c(=O)n(Cc2ccccc2)c(=O)c2ccccc21	i	i	/	/	/	/
COc1ccc(CNC(=O)C(c2ccncc2)N(C(=O)Cc2cccs2)c2ccccc2)cc1 (stereo not given)	i	?	5%	5%	0%	-3%
CCOc1ccc(-c2noc(-c3ccncc3)n2)cc1OCC	i	i	18%	11%	-14%	5%
Cc1cc(C)c2c(c1)-c1c(ssc1=S)C(C)(C)N2C(=O)CSc1nncn1C	23µM*	21µM*	?	18µM*	-4%	?
Cc1cccc(N2CCN(CCCNc3ncnc4onc(-c5ccc(F)cc5)c34)CC2C)c1 (stereo not given)	i	i	/	/	/	/
CCOC(=O)Cn1c(=O)n(-c2ccccc2OC)c2nc(-c3ccccc3)nc(C(N)=O)c21	?	i	/	/	/	/
Cc1cc(SCC(=O)N/N=C/c2ccccc2C(=O)O)c(C)cc1Br	?	i	0%	-5%	-1%	13%
COC(=O)[C@@H](CC(C)C)NS(=O)(=O)N(Cc1ccccc1)[C@@H](CC(C)C)C(=O)OC	?	?	1%	3%	6%	?
c1ccc(-n2cnnc2SCc2nc3ccccc3s2)cc1	21µM*	i	4%	1%	15%	?
COc1ccccc1C1=NC(c2ccccc2)CN1c1ccccc1 (stereo not given)	i	i	-1%	-14%	6.5µM*	5.2µM*
COC(=O)C(C)SC1=N/C(=C/c2ccc(-n3cncn3)cc2)C(=O)N1 (stereo not given)	i	i	2%	1%	?	16µM*
